According to PubChem BioAssay (NCATS):
Results filed as inconclusive are left out. Where a call stands in place of a potency, no number is given. The source made the active and inactive calls. Unless noted, calls come from the whole dose curve; as a rule, active = well fitted curve in the direction sought with a large enough effect; inconclusive = small, poorly fitted or top-dose-only effect, or another doubt; inactive = no such curve, though single readings can be large; an effect the other way counts as inactive or inconclusive.

Experiments:
[1] = qHTS for Hypoxia signaling pathway (HIF-1) antagonists against the NCATS CANVASS Library (AID 1347374); note: nearly all actives have a fitted effect of over 60% in size; note: potency is the fitted concentration of half-maximal effect;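 for activity change, negative = inhibition: HRE-bla ME-180 cells stimulated with cobalt chloride to stabilize HIF-1alpha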
In short: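 Antagonism scored as loss of CoCl2-driven (60 uM stock added) HRE beta-lactamase signal, read by CCF4 FRET at 460/530 nm. Compounds were tested in an 11-point series on ME-180 reporter cells for 17 hrs at 37C, with parallel CellTiter-Glo cytotoxicity.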

[2] = qHTS for inhibitors of Wild type Zika virus screened against the NCATS CANVASS Library (AID 1347396);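 note: ATP luminescence of surviving cells so rescue from viral cell killing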
In short: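 Vero 766 cells, 1000/well, o/n attach; cpds pin-transferred (11-pt qHTS); WT Zika added; 72 h, 37C, 5% CO2; CellTiter Glo lumi. Uninfected + vehicle = 100% inhibition.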

[3] = AP1 Signaling Pathway (AID 357; active = well fitted curve in either direction with a large enough effect, not every such curve was filed as active;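 note: ME-180 reporter cells stimulated with EGF at its EC50 level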); conditions: ME-180 AP-1-bla reporter, EGF-induced, beta-lactamase ratio, 5 h; at 38 µM (top of the series)
In short: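 In this screen, ME-180 cells in Opti-MEM with 0.5% dialyzed FBS received EC50 EGF and compound titrations for 5 h. AP-1 reporter beta-lactamase was detected via CCF4 ratio, giving AC50 for positive and negative modulators.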

[4] = NFAT Signaling Pathway (AID 444; active = well fitted curve in either direction with a large enough effect, not every such curve was filed as active;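 note: carbachol stimulus at about its EC50 of 1 µM final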); conditions: Jurkat NFAT-bla M1, carbachol, beta-lactamase ratio, 5 h; at 38 µM (top of the series)
In short: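 Jurkat cells carrying an NFAT-driven β-lactamase reporter and co-transfected muscarinic M1 receptor were treated with compound plus carbachol (1 uM final, an EC50 level) for 5 h at 37 °C. CCF4 loading followed for 1 h at RT; 460/530 nm ratio gave %activity.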

[5] = Stat Signaling Pathway (AID 446; active = well fitted curve in either direction with a large enough effect, not every such curve was filed as active;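 note: ME-180 cervical cancer cells given 40 pM IL-6 alongside compound; SIE-controlled beta-lactamase reporter measured as 460/530 nm FRET emission ratio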); conditions: ME-180 (cervical carcinoma) SIE beta-lactamase reporter, IL-6 stimulated, 5 h; at 38 µM (top of the series)
In short: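 Compound effects on IL-6-induced STAT reporter activity were measured in ME-180 cells. After overnight culture, cells were co-treated with 40 pM IL-6 for 5 hrs before beta-lactamase substrate loading at room temperature.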

[6] = target: Guanine nucleotide-binding protein G(i) subunit alpha-1 (Homo sapiens) (UniProt P63096); experiment: qHTS Assay for Inhibitors of RGS12 GoLoco Motif Activity (Green Fluorophore) (AID 879);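 note: negative values mean loss of peptide binding seen as reduced polarization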
Chain of Guanine nucleotide-binding protein G(i) subunit alpha-1 (Homo sapiens) (P63096 whole entry, looked up): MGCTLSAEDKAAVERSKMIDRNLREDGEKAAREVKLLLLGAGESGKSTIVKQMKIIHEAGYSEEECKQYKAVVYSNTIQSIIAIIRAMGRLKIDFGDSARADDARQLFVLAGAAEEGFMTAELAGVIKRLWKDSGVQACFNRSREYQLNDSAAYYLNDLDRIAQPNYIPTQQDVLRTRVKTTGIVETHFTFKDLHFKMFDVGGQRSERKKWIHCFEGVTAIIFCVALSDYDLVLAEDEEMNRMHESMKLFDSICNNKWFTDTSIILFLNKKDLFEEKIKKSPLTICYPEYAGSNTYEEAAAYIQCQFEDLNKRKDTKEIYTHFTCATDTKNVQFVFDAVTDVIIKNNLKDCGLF
In short: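 A drop in FITC polarization marked displacement of the FITC-tagged RGS12 GoLoco peptide (10 nM) from Gαi1 (50 nM). Compounds were incubated 10 min at room temperature in Tris pH 7.5 buffer containing 150 mM NaCl, 0.1 mM GDP and 0.05% NP40; unlabeled peptide titration served as control.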

[7] = qHTS Assay for Identification of Small Molecule Agonists for Thrombopoietin (TPO) Signaling Pathway (AID 917)
In short: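 Stimulation at the TPO EC50 (26 pM final) was used to detect activators. Ba/F3 mouse cells bearing human TPO receptor and a luciferase reporter under the Glycoprotein IIb promoter were exposed to compounds for 24 hrs at 37 C.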

[8] = target: Muscarinic acetylcholine receptor M1 (Rattus norvegicus) (UniProt P08482); experiment: qHTS Assay for Antagonists of Acetylcholine Muscarinic M1 Receptor: Measurement of IP-One Response (AID 944); note: nearly all actives have a fitted effect of over 75% in size
Chain of Muscarinic acetylcholine receptor M1 (Rattus norvegicus) (P08482 whole entry, looked up): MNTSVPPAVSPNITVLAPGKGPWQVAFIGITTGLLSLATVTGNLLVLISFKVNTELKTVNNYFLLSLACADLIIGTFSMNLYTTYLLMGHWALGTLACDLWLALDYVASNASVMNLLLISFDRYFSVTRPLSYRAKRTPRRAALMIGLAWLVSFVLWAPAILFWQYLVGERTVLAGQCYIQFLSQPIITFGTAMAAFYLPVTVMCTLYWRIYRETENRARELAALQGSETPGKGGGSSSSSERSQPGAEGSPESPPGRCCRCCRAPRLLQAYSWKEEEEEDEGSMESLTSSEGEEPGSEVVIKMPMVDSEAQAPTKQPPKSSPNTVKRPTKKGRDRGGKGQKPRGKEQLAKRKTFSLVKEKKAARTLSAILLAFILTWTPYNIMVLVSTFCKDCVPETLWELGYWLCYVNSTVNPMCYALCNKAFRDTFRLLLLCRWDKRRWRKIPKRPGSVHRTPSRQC
In short: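 Antagonist mode with rat M1 receptor transfected into CHO cells. Compound is added first for 10 min, carbachol at its EC80 follows for 30 min, and lysis reagents then allow TR-FRET detection of accumulated IP1.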

[9] = target: Pyruvate kinase (Leishmania mexicana) (UniProt Q27686); experiment: qHTS Validation Assay for Inhibitors of Leishmania Mexicana Pyruvate Kinase (AID 945)
Chain of Pyruvate kinase (Leishmania mexicana) (Q27686 2-499 E452W): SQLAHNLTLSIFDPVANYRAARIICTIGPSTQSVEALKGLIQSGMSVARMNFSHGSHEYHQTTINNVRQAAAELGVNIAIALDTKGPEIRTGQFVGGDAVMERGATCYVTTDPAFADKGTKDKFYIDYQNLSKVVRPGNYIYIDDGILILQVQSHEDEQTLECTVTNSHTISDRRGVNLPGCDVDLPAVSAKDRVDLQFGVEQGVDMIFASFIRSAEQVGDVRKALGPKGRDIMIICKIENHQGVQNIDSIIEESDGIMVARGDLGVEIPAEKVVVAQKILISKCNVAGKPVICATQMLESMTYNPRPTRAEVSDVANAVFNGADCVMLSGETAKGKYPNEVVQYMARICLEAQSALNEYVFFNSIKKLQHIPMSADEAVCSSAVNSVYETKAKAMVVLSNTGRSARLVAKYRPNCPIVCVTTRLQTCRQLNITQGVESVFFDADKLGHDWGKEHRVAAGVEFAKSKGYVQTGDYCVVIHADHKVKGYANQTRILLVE
In short: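 An endpoint luciferase assay: 0.2 nM LmPYK E451W turns over 0.5 mM PEP with 0.1 mM ADP for 1 h at room temperature, pH 7.2, before PKLight addition. Values are normalized to DMSO-only wells.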

[10] = target: Pyruvate kinase PKM (Homo sapiens) (UniProt P14618); experiment: qHTS Assay for Activators of Human Muscle Pyruvate Kinase (AID 954; active = well fitted curve in the direction sought with a large enough effect, not every such curve was filed as active)
Chain of Pyruvate kinase PKM (Homo sapiens) (P14618 whole entry, looked up): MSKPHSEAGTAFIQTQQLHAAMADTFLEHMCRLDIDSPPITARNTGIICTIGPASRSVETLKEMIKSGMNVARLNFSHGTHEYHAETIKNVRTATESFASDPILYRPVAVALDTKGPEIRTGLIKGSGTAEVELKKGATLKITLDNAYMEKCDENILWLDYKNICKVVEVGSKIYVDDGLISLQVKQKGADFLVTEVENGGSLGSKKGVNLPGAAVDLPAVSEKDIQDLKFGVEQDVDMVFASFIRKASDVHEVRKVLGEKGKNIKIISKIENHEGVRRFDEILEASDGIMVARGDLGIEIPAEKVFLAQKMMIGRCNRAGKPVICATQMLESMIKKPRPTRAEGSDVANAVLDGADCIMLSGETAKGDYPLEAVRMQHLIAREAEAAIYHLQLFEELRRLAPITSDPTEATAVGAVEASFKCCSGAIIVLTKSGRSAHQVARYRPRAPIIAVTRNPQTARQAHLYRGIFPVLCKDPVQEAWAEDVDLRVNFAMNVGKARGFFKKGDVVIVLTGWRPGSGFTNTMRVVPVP
In short: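 A coupled luminescent readout tracked ATP made from ADP by purified PKM2. Final conditions included 0.1 nM enzyme, PEP and ADP at 0.5 and 0.1 mM, pH 7.2 imidazole buffer with BSA, and a one-hour room-temperature reaction.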

[11] = target: alpha-glucosidase (Oryza sativa, rice) (UniProt Q653V4); experiment: Counterscreen for Glucocerebrosidase Inhibitors: qHTS Assay for Rice alpha-Glucosidase at pH 5.0 (AID 997)
In short: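 Endpoint fluorogenic assay at pH 5.0: compounds (0.7 nM to 77 uM) titrated against 4 nM rice enzyme and 400 uM 4-MU-alpha-glucoside for 20 min at room temperature; NaOH/glycine stop, read ex 365/em 440 nm, Hill-fitted AC50.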

[12] = Primary qHTS for inhibitors of nuclear receptor binding SET domain protein 2 (NSD2) in an isogenic RCH-ACV NSD2 p.E1099K mutant (9B) (AID 1645876); note: nearly all actives have a fitted effect of over 70% in size; note: potency is the fitted concentration of half-maximal effect
[13] = target: Glutathione peroxidase 1 (Homo sapiens) (UniProt P07203); experiment: Primary qHTS Assay for Inhibitors of Recombinant Selenoprotein Glutathione Peroxidase 1 (GPX1) (AID 1845191); note: nearly all actives have a fitted effect of over 65% in size
Chain of Glutathione peroxidase 1 (Homo sapiens) (P07203 whole entry, looked up): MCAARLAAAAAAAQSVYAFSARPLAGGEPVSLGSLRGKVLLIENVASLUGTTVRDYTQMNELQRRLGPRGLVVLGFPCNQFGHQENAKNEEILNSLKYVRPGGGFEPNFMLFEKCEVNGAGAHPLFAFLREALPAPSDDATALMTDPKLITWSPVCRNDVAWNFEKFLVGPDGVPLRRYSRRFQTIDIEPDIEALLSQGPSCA
In short: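 GPX1 10 nM, GR 100 nM, GSH 1 mM, NADPH 0.5 mM, CHP 0.5 mM (final). 30-min cpd preincubation, RT. Ex340/Em450 read t=0, t=15 min.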

[14] = qHTS drug screen for cell cycle checkpoint inhibitors in PARPi-resistant BRCA-mutant ovarian cancer cell lines. (AID 1963452; calls by dose curve); conditions: PEO1/OlaR viability, CellTiter-Glo luminescence, 96 h, stronger effect = lower value
In short: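 PEO1, PEO4 and PEO1/OlaR ovarian cancer cells, 600 per well, exposed 96 h at 37C to a dilution series. Viability read by CellTiter-Glo luminescence, normalized to DMSO and empty wells; activity summarized as Z-AUC.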

[15] = Primary qHTS for inhibitors of nuclear receptor binding SET domain protein 2 (NSD2) in an RCH-ACV wild type WT cells (2C) (AID 1645877); note: nearly all actives have a fitted effect of over 70% in size
[16] = measured here: PEO1 parental Z-AUC

Oc1ccc(/C=C2/c3cc(O)cc(O)c3C(c3ccc(O)cc3)[C@H]2c2cc(O)cc(O)c2)cc1 (stereo partly drawn)
Potency [1]: inactive | Potency [2]: inactive

C/C(=C\[C@H](C)C(=O)CCCC1CC(=O)NC(=O)C1)[C@@H]1OC(=O)/C=C/CC/C=C/C[C@@H](O)[C@@H]1C
Potency [1]: 1060 nM (active)

CO[C@H]1/C=C/CC[C@@H](S[C@@H]2O[C@H](CO)[C@@H](O)[C@H](O)[C@H]2O)CC(=O)O[C@@H](/C(C)=C/[C@H](C)C(=O)CCCC2CC(=O)NC(=O)C2)[C@@H](C)[C@@H]1O
Potency [2]: inactive

C=CC(C)(C)C(=O)[C@@H](C)[C@@H]1CC[C@](C)(C=C)O1
Potency [2]: inactive

CCCCCCC[C@@H](C/C=C/CCC(=O)NCCc1c[nH]c2ccccc12)OC
Potency [1]: inactive

O=C1CC(c2cc(O)cc(O)c2)Oc2cc(O)ccc21 (stereo not drawn)
Potency [1]: inactive | Potency [2]: inactive

CC12C[C@]3(O)O[C@@H](O1)[C@]1(COC(=O)c4ccccc4)[C@@H]3CC21OC1OC(CO)C(O)C(O)C1O (stereo partly drawn)
Potency [1]: inactive

Oc1ccc(C2c3c(O)cc(O)cc3[C@@H]3C(c4ccc(O)cc4)c4c(O)cc(O)cc4[C@H]23)cc1 (stereo partly drawn)
Potency [1]: inactive | Potency [2]: inactive

CC(=O)[C@@H]1[C@@H](O)C[C@H]2[C@]3(C)CC[C@H]4C(C)(C)CCC[C@]4(CO)[C@H]3C[C@H]3OC(=O)[C@@H]1[C@@]32C
Potency [2]: inactive

Oc1ccc([C@H]2Oc3ccc(/C=C/c4cc(O)cc(O)c4)cc3C2c2cc(O)cc(O)c2)cc1 (stereo partly drawn)
Potency [2]: inactive

CN(C)CCCCSC(=N)N
activity change, negative = inhibition [3]: 1.82% (inactive) | activity change, negative = inhibition [4]: 1.09% (inactive) | activity, negative = inhibition [5]: -29.5% (inactive) | outcome [6]: inactive | Potency [7]: inactive | Potency [8]: inactive | Potency [9]: inactive | outcome [10]: inactive | outcome [11]: inactive

O=c1cc(-c2ccc(O)c(O[C@@H]3O[C@H](CO)[C@@H](O)[C@H](O)[C@H]3O)c2)oc2cc(O[C@@H]3O[C@H](CO)[C@@H](O)[C@H](O)[C@H]3O)cc(O)c12
Potency [1]: inactive

C=C1C(=O)O[C@H]2C[C@H](C)[C@@H]3CC(=O)C(C)=C3[C@H](O)[C@H]12
Potency [1]: 7470 nM (active) | Potency [2]: inactive

CC(C)(Br)[C@@H](Cl)C[C@H](Br)[C@](C)(Cl)/C=C/Br
Potency [2]: inactive

Cc1ccc(Nc2ncc3c(n2)N(C)C(=O)N(c2cc(NC(=O)c4cccc(C(F)(F)F)c4)ccc2C)C3)cn1
Potency [12]: 33.2 nM (active) | Potency [13]: inactive | Z-AUC [14]: -1.89 (inactive) | Z-AUC [14, 16]: -2.2 | Z-AUC ([14]; measured here: PEO4 Z-AUC): -1.4

CC1(C)CC[C@]2(C(=O)O)CC[C@]3(C)C(=CC[C@@H]4[C@@]5(C)C[C@@H](O)[C@H](O)C(C)(C)[C@@H]5CC[C@]43C)[C@@H]2C1
Potency [12]: inactive | Potency [15]: inactive | Potency [13]: inactive | Z-AUC [14]: 1.45 (inactive) | Z-AUC [14, 16]: 0.722 | Z-AUC ([14]; measured here: PEO4 Z-AUC): 0.511

CC(C)(C)n1nc(-c2cccc3ccccc23)c2c(N)ncnc21
Potency [13]: inactive
